Measured values taken from PubChem BioAssay (NCATS).
Active and inactive are the calls of the source. The call rests on the fitted dose curve.

Test: qHTS drug screen for cell cycle checkpoint inhibitors in PARPi-resistant BRCA-mutant ovarian cancer cell lines. (AID 1963452)
Conditions: PEO1/OlaR viability, CellTiter-Glo luminescence, 96 h, stronger effect = lower value
Outline: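 PEO1, PEO4 and PEO1/OlaR ovarian cancer cells, 600 per well, exposed 96 h at 37C to a dilution series. Viability read by CellTiter-Glo luminescence, normalized to DMSO and empty wells; activity summarized as Z-AUC.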

[1] = measured here: PEO1 parental Z-AUC

With `CCCCCCCCCCCCCC(=O)N[C@H](CO)[C@H](O)c1ccc([N+](=O)[O-])cc1` as the molecule, how does the Z-AUC read?
Its Z-AUC is 1.33 (inactive).

And the Z-AUC [1]?
The Z-AUC was 1.09.

What about the Z-AUC (measured here: PEO4 Z-AUC) of the same molecule?
The Z-AUC was 1.02.

For `CNC(=O)c1cc(Oc2ccc(NC(=O)Nc3ccc(Cl)c(C(F)(F)F)c3)c(F)c2)ccn1`, which Z-AUC is on record?
The Z-AUC was 0.96 (inactive).

What about the Z-AUC [1] of the same molecule?
The Z-AUC was 0.462.

And the Z-AUC (measured here: PEO4 Z-AUC)?
The Z-AUC was 0.496.

Which Z-AUC does the source give for `Cn1c(=O)c(-c2c(Cl)cccc2Cl)cc2cnc(Nc3cccc(C(=O)O)c3)nc21` here?
The Z-AUC was 0.595 (inactive).

And the Z-AUC [1]?
The Z-AUC was 0.413.

What about the Z-AUC (measured here: PEO4 Z-AUC) of the same molecule?
The Z-AUC was 0.693.

With `CCOc1ccccc1N=Nc1c(C)[nH]n(-c2nc(-c3ccccc3)cs2)c1=O` as the molecule, how does the Z-AUC read?
Its Z-AUC is 1.3 (inactive).

What about the Z-AUC [1] of the same molecule?
Its Z-AUC is 1.25.

What about the Z-AUC (measured here: PEO4 Z-AUC) of the same molecule?
Its Z-AUC is 1.22.

Which results are given for `COC(=O)[C@H](c1ccccc1Cl)N1CCc2sccc2C1`?
Z-AUC: 1.43 (inactive); Z-AUC [1]: 1.15; Z-AUC (measured here: PEO4 Z-AUC): 0.952

For `CNC(=O)c1c(-c2ccc(F)cc2)oc2cc(N(CCO)S(C)(=O)=O)c(C3CC3)cc12`, which Z-AUC is on record?
The Z-AUC was 0.51 (inactive).

And the Z-AUC [1]?
The Z-AUC was 0.436.

What about the Z-AUC (measured here: PEO4 Z-AUC) of the same molecule?
Its Z-AUC is 0.532.

What does the source list for `CCCC1OC2C[C@@H]3[C@H]4CCC5=CC(=O)C=C[C@]5(C)[C@H]4C(O)C[C@]3(C)[C@]2(C(=O)CO)O1` (some centres not stated)?
Z-AUC: -0.0333 (inactive); Z-AUC [1]: 0.534; Z-AUC (measured here: PEO4 Z-AUC): -0.396

Which results are given for `CCC(C)SSc1ncc[nH]1` (configuration not stated)?
Z-AUC: -1.01 (inactive); Z-AUC [1]: -0.667; Z-AUC (measured here: PEO4 Z-AUC): -0.908

Which Z-AUC does the source give for `Cc1nn(Cc2ccccc2Cl)c(C)c1CN(C)CC(O)COc1ccc(Cl)cc1` (configuration not stated) here?
Its Z-AUC is 0.675 (inactive).

What about the Z-AUC [1] of the same molecule?
Its Z-AUC is 0.673.

And the Z-AUC (measured here: PEO4 Z-AUC)?
The Z-AUC was 0.908.

What does the source list for `COc1cc2ncn(-c3cc(OCc4ccccc4S(C)(=O)=O)c(C#N)s3)c2cc1OC`?
Z-AUC: 0.942 (inactive); Z-AUC [1]: 0.779; Z-AUC (measured here: PEO4 Z-AUC): 0.362

With `O=c1[nH]nc(OCCCc2ccc(Cl)cc2)c(NCc2cccnc2)c1Br` as the molecule, how does the Z-AUC read?
Its Z-AUC is -1.27 (inactive).

And the Z-AUC [1]?
The Z-AUC was -1.54.

And the Z-AUC (measured here: PEO4 Z-AUC)?
Its Z-AUC is -1.42.

For `CCC(=O)NCC[C@@H]1CCc2ccc3c(c21)CCO3`, which Z-AUC is on record?
The Z-AUC was -0.993 (inactive).

And the Z-AUC [1]?
Its Z-AUC is 1.01.

What about the Z-AUC (measured here: PEO4 Z-AUC) of the same molecule?
The Z-AUC was 0.501.

For `CN(C)N=Nc1nc[nH]c1C(N)=O`, which Z-AUC is on record?
The Z-AUC was 1.39 (inactive).

What about the Z-AUC [1] of the same molecule?
Its Z-AUC is 0.491.

What about the Z-AUC (measured here: PEO4 Z-AUC) of the same molecule?
The Z-AUC was 0.792.

For `CN1CCc2c(n(Cc3ccc(C(=O)NO)cc3)c3ccccc23)C1`, which Z-AUC is on record?
Its Z-AUC is 0.742 (inactive).

What about the Z-AUC [1] of the same molecule?
The Z-AUC was 0.892.

What about the Z-AUC (measured here: PEO4 Z-AUC) of the same molecule?
The Z-AUC was 0.628.

With `CCn1c(-c2nonc2N)nc2cncc(CNC3CCNCC3)c21` as the molecule, how does the Z-AUC read?
The Z-AUC was -0.284 (inactive).

What about the Z-AUC [1] of the same molecule?
Its Z-AUC is 0.212.

And the Z-AUC (measured here: PEO4 Z-AUC)?
Its Z-AUC is 0.661.

Which results are given for `O=C(CO)N1CCC(c2[nH]nc(-c3ccc(Cl)cc3)c2-c2ccncn2)CC1`?
Z-AUC: -0.00709 (inactive); Z-AUC [1]: 0.349; Z-AUC (measured here: PEO4 Z-AUC): 0.147

Which Z-AUC does the source give for `CN1C(=O)C(Cc2c[nH]c3ccccc23)NC1=S` (configuration not stated) here?
The Z-AUC was -0.877 (inactive).

What about the Z-AUC [1] of the same molecule?
Its Z-AUC is -0.326.

What about the Z-AUC (measured here: PEO4 Z-AUC) of the same molecule?
Its Z-AUC is -0.823.

What does the source list for `Cc1ccccc1C(=O)c1ccc(Nc2ccc(Br)cc2N)cc1Cl`?
Z-AUC: -0.304 (inactive); Z-AUC [1]: 0.73; Z-AUC (measured here: PEO4 Z-AUC): 0.429

Which Z-AUC does the source give for `CN1CCN(c2cccc(Nc3nc4c(-c5ccc(S(C)(=O)=O)cc5)cccn4n3)c2)CC1` here?
Its Z-AUC is 0.515 (inactive).

And the Z-AUC [1]?
Its Z-AUC is 0.358.

What about the Z-AUC (measured here: PEO4 Z-AUC) of the same molecule?
Its Z-AUC is 0.131.

What does the source list for `CC1CNc2c(cccc2S(=O)(=O)N[C@@H](CCCN=C(N)N)C(=O)N2CC[C@@H](C)C[C@@H]2C(=O)O)C1` (some centres not stated)?
Z-AUC: 1.14 (inactive); Z-AUC [1]: 0.686; Z-AUC (measured here: PEO4 Z-AUC): 1.06

With `CCN(CC)CCCCNc1nc2cc(Cl)c(Cl)cc2nc1-c1ccc(-c2cccs2)s1` as the molecule, how does the Z-AUC read?
Its Z-AUC is 2.01 (inactive).

What about the Z-AUC [1] of the same molecule?
Its Z-AUC is 0.897.

What about the Z-AUC (measured here: PEO4 Z-AUC) of the same molecule?
Its Z-AUC is 0.59.

Which results are given for `CN1CCN(c2ncc(-c3cc(Cl)cc(Cl)c3Cl)c(N)n2)CC1`?
Z-AUC: -0.667 (inactive); Z-AUC [1]: -0.953; Z-AUC (measured here: PEO4 Z-AUC): -0.943

For `Cc1cnc(Nc2cccc(CN3CCOCC3)c2)nc1Nc1cccc(S(=O)(=O)NC(C)(C)C)c1`, which Z-AUC is on record?
Its Z-AUC is -1.13 (inactive).

What about the Z-AUC [1] of the same molecule?
Its Z-AUC is -0.892.

What about the Z-AUC (measured here: PEO4 Z-AUC) of the same molecule?
The Z-AUC was -1.26.

For `CC1=C[C@@H]2[C@@H]([C@@H](O)C[C@@]3(C)[C@H]2C[C@@H](C)[C@]3(O)C(=O)CO)[C@@]2(C)Cc3cnn(-c4ccccc4)c3C=C12`, which Z-AUC is on record?
The Z-AUC was -1.56 (inactive).

And the Z-AUC [1]?
The Z-AUC was -0.109.

What about the Z-AUC (measured here: PEO4 Z-AUC) of the same molecule?
The Z-AUC was -1.25.

With `COc1cc2ncnc(Nc3cc(Br)c(O)c(Br)c3)c2cc1OC` as the molecule, how does the Z-AUC read?
The Z-AUC was -1.45 (inactive).

What about the Z-AUC [1] of the same molecule?
The Z-AUC was -0.545.

What about the Z-AUC (measured here: PEO4 Z-AUC) of the same molecule?
The Z-AUC was -1.13.

For `CNc1nc(Nc2ccc(C(=O)N3CCOCC3)cc2OC)ncc1Cl`, which Z-AUC is on record?
The Z-AUC was -0.915 (inactive).

And the Z-AUC [1]?
The Z-AUC was -0.00443.

And the Z-AUC (measured here: PEO4 Z-AUC)?
Its Z-AUC is 0.143.

What does the source list for `CC[C@H](C)n1cc(C)c2c(C(=O)NCc3c(C)cc(C)[nH]c3=O)cc(-c3ccc(N4CCNCC4)nc3)cc21`?
Z-AUC: 1.9 (inactive); Z-AUC [1]: 1.58; Z-AUC (measured here: PEO4 Z-AUC): 1.72

For `Fc1ccc(CNc2ncnc3ccc(F)cc23)cc1`, which Z-AUC is on record?
Its Z-AUC is -0.894 (inactive).

What about the Z-AUC [1] of the same molecule?
The Z-AUC was -1.29.

What about the Z-AUC (measured here: PEO4 Z-AUC) of the same molecule?
Its Z-AUC is -1.17.

Which Z-AUC does the source give for `O=C1CN2Cc3c(ccc(Cl)c3Cl)N=C2N1` here?
Its Z-AUC is -0.36 (inactive).

What about the Z-AUC [1] of the same molecule?
The Z-AUC was 0.71.

And the Z-AUC (measured here: PEO4 Z-AUC)?
The Z-AUC was 0.69.

What does the source list for `CC(=O)Nc1cccc(-n2c(=O)n(C3CC3)c(=O)c3c(Nc4ccc(I)cc4F)n(C)c(=O)c(C)c32)c1`?
Z-AUC: -0.972 (inactive); Z-AUC [1]: -1.33; Z-AUC (measured here: PEO4 Z-AUC): -1.07

What does the source list for `O=C1C(c2c(O)[nH]c3ccccc23)=Nc2ccccc21`?
Z-AUC: 0.207 (inactive); Z-AUC [1]: 0.824; Z-AUC (measured here: PEO4 Z-AUC): 0.396

Which results are given for `COc1cc2c(cc1Cc1cccc(Cl)c1F)c(=O)c(C(=O)O)cn2[C@H](CO)C(C)C`?
Z-AUC: 1.07 (inactive); Z-AUC [1]: 0.736; Z-AUC (measured here: PEO4 Z-AUC): 0.927

Which Z-AUC does the source give for `Cc1ccc(S(=O)(=O)OCC(=O)Nc2ccc(C(=O)O)c(O)c2)cc1` here?
Its Z-AUC is 1.67 (inactive).

And the Z-AUC [1]?
Its Z-AUC is 1.37.

And the Z-AUC (measured here: PEO4 Z-AUC)?
Its Z-AUC is 1.35.

Which results are given for `CN(C)c1ccc(-c2nc3ncc(Cl)c(N4CCN(CC(=O)Nc5nccs5)CC4)c3[nH]2)cc1`?
Z-AUC: -1.63 (inactive); Z-AUC [1]: -1.25; Z-AUC (measured here: PEO4 Z-AUC): -1.61
